# Compounds with a hit are over-represented: about 9.8% of the library has one in this group of screens.
# HttQ103 aggreg – qHTS Multiplex Assay to Identify Dual Action Probes in a Cell Model of Huntington: Aggregate Formation (GFP); AID 1688, 2009; Potency, µM (doses to about 46.1 µM), inactives show at the highest dose activity change, negative = inhibition, actives largely listed as inhibitors; PC12 HttQ103-GFP aggregates, Acumen cytometry, 40 h; actives 1.1% (n = 220,000); note: potency is the fitted concentration of half-maximal effect; % is set by controls: 0 for no effect and ±100 for the full control effect; nearly all actives have a fitted effect of over 60% in size
#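 PC12 cells stably carrying ecdysone-inducible HTT exon 1 Q103–GFP were induced with tebufenozide (100 nM final) and treated with library compounds in titration. GFP aggregates in lysates were counted by laser scanning cytometry.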
# ALDH1A1 inh – qHTS Assay for Inhibitors of Aldehyde Dehydrogenase 1 (ALDH1A1). Aldehyde dehydrogenase 1A1 (Homo sapiens), P00352. Purified ALDH1A1, NADH fluorescence, propionaldehyde substrate. Potency, µM (top dose mostly 75.3 µM), for the others: at the highest dose activity, negative = inhibition, most hits filed as inhibitors. actives 7.3% (n = 220,000); active = well fitted inhibition curve with a large enough effect, not every such curve was filed as active; inconclusive = small, poorly fitted or top-dose-only effect, or another doubt; inactive = no such curve, though single readings can be large or run the other way;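 note: potency is the fitted concentration of half-maximal effect; plate controls were no enzyme wells and a reference inhibitor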
# HPGD inh – qHTS Assay for Inhibitors of HPGD (15-Hydroxyprostaglandin Dehydrogenase); 15-hydroxyprostaglandin dehydrogenase [NAD(+)] (Homo sapiens), P15428; purified HPGD, NADH fluorescence kinetic, PGE2 substrate; Potency, µM, for the others: at the highest dose activity change, negative = inhibition, actives largely listed as inhibitors; actives 4.3% (n = 150,000); active = well fitted inhibition curve with a large enough effect, not every such curve was filed as active; inconclusive = small, poorly fitted or top-dose-only effect, or another doubt; inactive = no such curve, though single readings can be large or run the other way; note: potency is the fitted concentration of half-maximal effect; % is set by controls: 0 for no effect and ±100 for the full control effect
# Target sequence (P15428 whole entry, looked up): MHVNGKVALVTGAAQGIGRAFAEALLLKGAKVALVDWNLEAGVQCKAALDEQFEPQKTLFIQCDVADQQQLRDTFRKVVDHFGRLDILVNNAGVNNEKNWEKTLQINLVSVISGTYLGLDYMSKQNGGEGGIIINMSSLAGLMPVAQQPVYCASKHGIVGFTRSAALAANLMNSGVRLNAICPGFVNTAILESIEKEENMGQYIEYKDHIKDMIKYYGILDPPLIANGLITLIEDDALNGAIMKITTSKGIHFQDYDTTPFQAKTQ
#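 20 nM HPGD preincubated 15 min at room temperature with compound in 50 mM Tris-HCl pH 8, 0.01% Tween 20. Started with 1 mM NAD+ and 30 uM prostaglandin E2; NADH fluorescence (360/450 nm) read 5 times over 30-s intervals, last minus first.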
# HTT ATP protect – qHTS Multiplex Assay to Identify Dual Action Probes in a Cell Model of Huntington: Cytoprotection (ATP) | AID 1471, 2008 | PC12 HTT-Q103 induced, cytoprotection, ATP luminescence, 40 h | actives 0.14% (n = 230,000) | Potency, µM (doses to about 56.4 µM), without a hit: cytoprotection (ATP increase), actives largely listed as activators; note: potency is the fitted concentration of half-maximal effect; % of control where 0% means no effect; nearly all actives have a fitted effect of over 45% in size
#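 Compounds were screened for protection of PC12 cells against cell death after tebufenozide induction (100 nM final) of mutant Huntingtin exon 1 (Q103) fused to GFP.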
# CBFb RUNX1 block – qHTS Assay for Compounds Blocking the Interaction Between CBF-beta and RUNX1 for the Treatment of Acute Myeloid Leukemia. Runt-related transcription factor 1 (Homo sapiens) + Core-binding factor subunit beta …. AlphaScreen CBFb-His/RUNX1-biotin binding, biochemical. 230,000 tested, under 10 active. Potency, µM (doses to about 59.8 µM), for the others: at the highest dose activity, negative = inhibition, most hits filed as inhibitors; note: % of control where 0% means no effect
#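 Interaction loss through any mechanism counts as activity. Pre-formed complex of His-CBF-beta and biotin-RUNX1 (30 nM apiece) is incubated with compound 15 min, then with 50 ng nickel and 50 ng streptavidin beads for 90 min before AlphaScreen detection.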
# KDM4E inh – qHTS Assay for Inhibitors of Human Jumonji Domain Containing 2E (JMJD2E); Lysine-specific demethylase 4E (Homo sapiens), B2RXH2; JMJD2E catalytic domain, FDH-coupled NADH fluorescence (FDH is formaldehyde dehydrogenase); Potency, µM (series often up to 57.1 µM), without a hit: top-dose activity change, negative = inhibition, actives largely listed as inhibitors; actives 1.6% (n = 230,000); AID 2147, 2009; active = well fitted inhibition curve with a large enough effect, not every such curve was filed as active; inconclusive = small, poorly fitted or top-dose-only effect, or another doubt; inactive = no such curve, though single readings can be large or run the other way;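 note: potency is the fitted concentration of half-maximal effect; 0% = wells with enzyme and -100% = buffer wells without enzyme; nearly all actives have a fitted effect of over 50% in size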
# Target sequence (B2RXH2 1-337 limits assumed): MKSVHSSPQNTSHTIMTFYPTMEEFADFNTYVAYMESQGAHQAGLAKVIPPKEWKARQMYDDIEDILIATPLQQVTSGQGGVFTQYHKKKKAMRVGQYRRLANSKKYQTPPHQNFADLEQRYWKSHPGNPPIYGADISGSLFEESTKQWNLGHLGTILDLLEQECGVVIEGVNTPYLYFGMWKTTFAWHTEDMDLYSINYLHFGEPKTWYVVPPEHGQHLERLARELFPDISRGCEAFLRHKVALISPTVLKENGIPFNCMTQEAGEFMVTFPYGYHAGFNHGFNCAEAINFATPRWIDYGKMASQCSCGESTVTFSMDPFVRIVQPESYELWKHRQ
# * marks the source's active call; other numbers are inactive results; ? = inconclusive; / = not tested or not shown; [ ] = another dose, or the depositor's remark. Unless noted, calls come from the whole dose curve; as a rule, active = well fitted curve in the direction sought with a large enough effect; inconclusive = small, poorly fitted or top-dose-only effect, or another doubt; inactive = no such curve, though single readings can be large; an effect the other way counts as inactive or inconclusive.
SMILES,HttQ103 aggreg,ALDH1A1 inh,HPGD inh,HTT ATP protect,CBFb RUNX1 block,KDM4E inh
Cc1cc(C)c(COc2ccc(/C=N/n3c(C)n[nH]c3=S)cc2)c(C)c1,12%,?,10µM*,26%[10 µM],8%,-7%
Cc1ccc(C(=O)NC(=S)Nc2ccccc2C(F)(F)F)c(C)c1,3%,13µM*,-15%,16%[10 µM],-1%,-4%
CCOc1ccc(CCN2C(=O)C3C4C=CC(C4)C3C2=O)cc1OCC (stereo not drawn),11%,3.5µM*,-12%,-9%[10 µM],-1%,-2%
COc1ccc(/C=N/NC(=O)c2snnc2C)c(OC)c1OC,-8%,5%,/,-19%,-1%,3%
CC(=O)NC1=C(NC2CCS(=O)(=O)C2)C(=O)c2ccccc2C1=O (stereo not drawn),-10%,4%,11µM*,-34%[10 µM],3%,8%
O=C(Nc1ccc(F)cc1)c1nc2c(nnn2Cc2cccc3ccccc23)c(=O)[nH]1,-23%[9.22 µM],/,/,24%[10 µM],7%,7%
N#CCc1c(C#N)c(N)nc(N2CCN(C=O)CC2)c1C#N,2%,7.1µM*,/,-19%,-6%,?
CCc1c(C)nc(Nc2nc(C)c3ccc(OC)cc3n2)[nH]c1=O,5%,2.2µM*,-4%,0%[10 µM],0%,3%
O=C(NNC(=S)Nc1ccc(Cl)cc1)c1ccccc1OC(F)F,13µM*,20µM*,-14%,/,-12%,?
O=C1C(=O)N(CCN2CCOCC2)C(c2ccccn2)/C1=C(/O)c1ccccc1 (stereo not drawn),0%,3.5µM*,-20%,-36%,?,?
Cc1ccc2nc(-c3ccccc3Cl)cc(C(=O)Nc3cc(C)on3)c2c1,-9%,?,?,-25%[0.074 µM],-3%,?
Cc1ccc(NC(=O)NCCN2C(=O)C3C4C=CC(C4)C3C2=O)cc1 (stereo not drawn),9%,10µM*,-17%,-36%,-1%,4%
c1ccc(CCNc2ncnc3nc[nH]c23)cc1,11µM*,3%,-5%,-27%[0.074 µM],5%,2%
COC(=O)c1ccc(-c2ccc(C(c3c(C)[nH][nH]c3=O)c3c(C)[nH][nH]c3=O)o2)cc1,-7%,3.5µM*,/,-27%,?,?
COC(=O)C1=C(C(=O)c2ccccc2)C(c2ccc(O)c(OC)c2)n2nnnc2N1 (stereo not drawn),-5%,9%,-5%,9%,-16%,11%
O=C(c1ccccc1)c1coc2ccc(O)c(CN3CCOCC3)c12,-1%,?,-4%,-1%[0.074 µM],-4%,-5%
COc1ccc(N2C(=O)CC(N3CCN(c4ccc(S(C)(=O)=O)cc4)CC3)C2=O)cc1 (stereo not drawn),8%[1.84 µM],22µM*,-12%,9%,-5%,5%
COc1ccc(-c2noc(C3CCCN(S(=O)(=O)c4ccc(C)c(Cl)c4)C3)n2)cc1OC (stereo not drawn),-13%,1%,/,10%,2%,6%
COc1ccc(OCC2CC3C(CCC(C)C3c3ccc(Br)cc3)C(=O)O2)cc1 (stereo not drawn),/,0%[13.5 µM],/,-1%[10 µM],3%[13.1 µM],/
S=C1NC=NC2N=CNC12 (stereo not drawn),-21%,2.2µM*,?,-76%,5%[21.7 µM],/
N#Cc1cc2sc3nnc(-c4ccncc4)n3c2cc1C#N,/,2%,-11%,13µM*,-14%,-14%
CCn1c(CCCCc2n[nH]c(=S)n2CC)n[nH]c1=S,42%,7%,/,1%,3%,?
CN(C)c1ccc(N/C=C/C(=O)c2ccco2)cc1,-22%,28µM*,35µM*,-14%,-13%,6%
CC(OC(=O)c1cccs1)C(=O)NCc1ccc2c(c1)OCO2 (stereo not drawn),6%,4%,28µM*,-26%,6%,2%
O=C(NCCC1=CCCCC1)C1CCN(C(=O)Cc2ccccc2)CC1,-11%[9.22 µM],5µM*,/,-5%[10 µM],13%,-5%
SMILES,HttQ103 aggreg,ALDH1A1 inh,HPGD inh,HTT ATP protect,CBFb RUNX1 block,KDM4E inh
O=[N+]([O-])c1cc(S(=O)(=O)N2CCCC2)ccc1N/N=C/c1cccnc1,4%,4%,-4%,-4%[10 µM],4%,3%
CC(=NC1CCCC1)c1c(C)[nH]n(-c2nc3ccccc3s2)c1=O,-12%,14µM*,-16%,-78%,0%,4%
CC1=C(C(=O)OCC2CCCO2)C(c2ccc(C)o2)C2=C(CC(c3ccc(F)cc3)CC2=O)N1 (stereo not drawn),10%,?,-11%,-17%[0.074 µM],0%,-13%
COc1ccc(S(=O)(=O)NCCSCc2ccco2)cc1Cl,-1%,20µM*,0%,9%[10 µM],-2%,1%
CC1CCOC(c2coc3ccccc3c2=O)O1 (stereo not drawn),8%,20µM*,-15%,-12%[10 µM],2%,2%
O=C(NCc1ccco1)C1CC(=O)N(c2ccc(Cl)cc2)C1 (stereo not drawn),-5%,-8%,/,13%,4%,-10%
COc1ccc(/C=C2\SC(=O)N(CCc3nnc(N)s3)C2=O)cc1,0%[9.22 µM],/,/,-11%[10 µM],9%,-24%
Nc1nc(N)nc(-c2cc(Cl)ccc2Cl)n1,1%,/,/,7.9µM*,3%,/
Cc1cccc(NC(=S)NNC(=O)c2cccc([N+](=O)[O-])c2)c1,12%[9.22 µM],/,/,27%[10 µM],0%,4%
O=C(CCc1nnc(-c2ccccc2)o1)NC1CCCCC1,-4%[9.22 µM],1%,/,-8%[10 µM],2%,10%
CN(Cc1c(C(=O)N(C)Cc2ccccc2)nc2ccccn12)CC1Cc2ccccc2O1 (stereo not drawn),-10%,14µM*,/,-21%,-14%,-4%
CNC(=O)/C(C#N)=C\c1ccc(CNS(=O)(=O)c2ccccc2)o1,7%,6%,-18%,-8%[10 µM],-6%,3%
O=C(NCc1ccco1)c1nc2c(nnn2Cc2ccccc2Cl)c(=O)[nH]1,-14%,-1%,14µM*,20%[10 µM],-15%,14%
Cn1cnnc1SCc1ccc(C(=O)n2ncc(C#N)c2N)cc1,-8%,10%,-4%,-13%,5%,8%
Cc1cc(NC(=O)NC2CC(=O)N(c3ccc4c(c3)OCCO4)C2)no1 (stereo not drawn),0%,6%,/,12%,9%,4%
c1coc(-c2nnc(-c3cccs3)o2)c1,-4%,?,?,-2%[10 µM],10%,?
O=C(CCSc1nc(-c2ccco2)cc(C(F)(F)F)n1)Nc1ccc2c(c1)OCO2,-10%,7%,-13%,0%[10 µM],2%,6%
c1ccc(-c2onc3cc4c(cc23)OCCO4)cc1,-24%,?,3%,-36%,-5%,-15%
CC(C)(C)C(=O)NC(NC(=S)Nc1sc2c(c1C#N)CCCC2)C(Cl)(Cl)Cl (stereo not drawn),?,6.3µM*,?,-48%,-3%,-9%
Cc1c(NC(=O)CCc2ccc(S(=O)(=O)N3CCOCC3)cc2)c(=O)n(-c2ccccc2)n1C,/,/,/,-5%[10 µM],/,/
